Results published in PubChem BioAssay (NCI).
This is part of a sample that, as a whole, favours compounds with a hit. Of some 83,000 tested, about 20% had one in any assay.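 Cells were grown in 96-well plates and exposed to the test compound at a single concentration for 48 hours; results are reported as percent growth, with values below 10 considered active.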 Activity calls are given as the source filed them.

Legend:
Assay in all cases: NCI-60 one-dose screen, 48 h (100 = growth as untreated, 0 = no growth, -100 = all killed)
Conditions in all cases: 10 µM unless noted
T-47D breast = system: T-47D breast
BT-549 breast = system: BT-549 breast
MDA-MB-435 melanoma = system: MDA-MB-435 melanoma
MCF7 breast = system: MCF7 breast
HCT-116 colon = system: HCT-116 colon
HCC-2998 colon = system: HCC-2998 colon
SW-620 colon = system: SW-620 colon
KM12 colon = system: KM12 colon

Measured: growth

CCCCCCNC(=O)c1cc(NCc2cc(O)ccc2O)ccc1O
inactive: T-47D breast 21.3% | BT-549 breast 22.4% | MDA-MB-435 melanoma 71.5% | MCF7 breast 54.9% | HCT-116 colon 75% | HCC-2998 colon 105%

COc1ccccc1C(=O)NC(=S)Nc1ccc(-c2nc3ccccc3[nH]2)cc1
inactive: T-47D breast 80.3% | BT-549 breast 32.3% | MDA-MB-435 melanoma 50.3% | SW-620 colon 43.5% | MCF7 breast 21.3% | HCC-2998 colon 85.9% | KM12 colon 53.2%

NC(=Nc1ccc(N)cc1)C(N)=Nc1ccc(N)cc1
inactive: T-47D breast 104% | BT-549 breast 64.3% | MDA-MB-435 melanoma 104% | SW-620 colon 99.2% | HCT-116 colon 95.9% | KM12 colon 108%

Cc1nc(Nc2ccc(S(=O)(=O)Nc3cc(C)on3)cc2)c2ccccc2n1
inactive: T-47D breast 89.1% | BT-549 breast 120% | MDA-MB-435 melanoma 101% | SW-620 colon 109% | HCC-2998 colon 107% | KM12 colon 103%

CSc1ncc(C)c(Nc2ccc(Cl)cc2)n1
inactive: T-47D breast 119% | BT-549 breast 87.1% | MDA-MB-435 melanoma 106% | SW-620 colon 102% | HCT-116 colon 94.2% | HCC-2998 colon 113% | KM12 colon 100%

CCOC(=O)c1c2c(c(C)n1C)-c1nn(Cc3ccc(OC)cc3)cc1CC2
inactive: T-47D breast 64.4% | BT-549 breast 271% | MDA-MB-435 melanoma 100% | SW-620 colon 96.9% | HCT-116 colon 84.4% | HCC-2998 colon 109% | KM12 colon 92.4%

C=C(C=O)C1CCC2(C(=O)O)CCC3(C)C(CCC4C5(C)CCC(O)C(C)(C)C5CCC43C)C12 (stereo unspecified)
active: MCF7 breast 6.07% | HCT-116 colon -92.3% | HCC-2998 colon -85.2% | KM12 colon -87.8%
inactive: T-47D breast 45% | BT-549 breast 17.4% | MDA-MB-435 melanoma 16%

CC12CC(C#N)CCC1O2 (stereo unspecified)
inactive: T-47D breast 116% | BT-549 breast 111% | MDA-MB-435 melanoma 121% | SW-620 colon 97.3% | HCT-116 colon 108% | HCC-2998 colon 114% | KM12 colon 113%

Cc1c(Cl)cccc1NS(=O)(=O)c1ccccc1
inactive: T-47D breast 109% | BT-549 breast 105% | MDA-MB-435 melanoma 101% | SW-620 colon 106% | HCT-116 colon 104% | HCC-2998 colon 109% | KM12 colon 116%

Cc1[nH]c(-c2nc3ccccc3[nH]2)c(C)c1C(=O)NNc1ccc(Cl)cc1
inactive: T-47D breast 85.1% | BT-549 breast 105% | MDA-MB-435 melanoma 97.8% | SW-620 colon 99.6% | HCT-116 colon 94% | HCC-2998 colon 108% | KM12 colon 95.5%

CCN(CC)CCCNC(=O)c1ccc(N)cc1O
inactive: T-47D breast 107% | BT-549 breast 98.7% | MDA-MB-435 melanoma 117% | SW-620 colon 96.2% | HCT-116 colon 94.7% | HCC-2998 colon 78.8% | KM12 colon 106%

O=c1ccn(C2OC(F)(CO)C(O)C2F)c(=O)[nH]1 (stereo unspecified)
inactive: T-47D breast 81.2% | BT-549 breast 101% | MDA-MB-435 melanoma 103% | SW-620 colon 104% | HCC-2998 colon 99.1% | KM12 colon 104%

COc1ccc(-c2c(N)n[nH]c2-c2ccccc2O)cc1OC
inactive: T-47D breast 70% | MDA-MB-435 melanoma 93.4% | SW-620 colon 110% | HCC-2998 colon 107%
active: BT-549 breast -4.52%

Nc1ccc(CCCCc2ccccc2)c(Cl)c1
inactive: T-47D breast 89.9% | BT-549 breast 91.9% | MDA-MB-435 melanoma 99.1% | SW-620 colon 92.3% | HCT-116 colon 92.6% | HCC-2998 colon 113% | KM12 colon 101%

CCN(CC)CCOc1ccc(/C(=C(\C)c2ccc(OC)c(F)c2)c2ccc(Cl)cc2)cc1
inactive: T-47D breast 89.7% | BT-549 breast 89% | MDA-MB-435 melanoma 60.3% | SW-620 colon 63.2% | HCT-116 colon 46.4% | HCC-2998 colon 78.6% | KM12 colon 19.1%

CCCc1cc(=O)oc2c3c(c4c(c12)OC(C)(C)C=C4)O[C@@H](C)[C@H](C)C3=O
inactive: T-47D breast 41.5% | BT-549 breast 68.7% | MDA-MB-435 melanoma 96.2% | SW-620 colon 71.6% | MCF7 breast 56.4% | KM12 colon 70.4%

Cn1nnnc1-c1ccc(N)cc1
inactive: T-47D breast 87.2% | BT-549 breast 93.4% | MDA-MB-435 melanoma 99.5% | SW-620 colon 104% | HCT-116 colon 84.6% | HCC-2998 colon 100% | KM12 colon 99.4%

COc1cc2c(c(OC)c1OC)C(=O)/C(=C/c1cc(C)c(O)c(C)c1)S2
inactive: T-47D breast 47.6% | BT-549 breast 56.9% | SW-620 colon 39.3% | HCC-2998 colon 46.4% | KM12 colon 20.9%
active: MDA-MB-435 melanoma -37.2%

COc1cc2c(cc1OC)-c1ccc3cc4c(cc3c1N(CCCn1ccnc1)C2)OCO4
active: T-47D breast -18.4%
inactive: BT-549 breast 32.1% | MDA-MB-435 melanoma 61.1% | SW-620 colon 39.3% | HCT-116 colon 20% | HCC-2998 colon 82.8%

CC(=O)c1ccc2c(c1)CCN2
inactive: T-47D breast 105% | BT-549 breast 106% | MDA-MB-435 melanoma 111% | SW-620 colon 113% | MCF7 breast 98.3% | KM12 colon 110%

CN1C[C@@H](c2ccc(Cl)cc2)[C@]2(NC(=S)N(c3ccccc3)C2=O)[C@@]12C(=O)NC1C=CC(Br)=C[C@H]12 (stereo partly specified)
inactive: T-47D breast 49.5% | BT-549 breast 56% | MDA-MB-435 melanoma 77.4% | SW-620 colon 85.2% | HCT-116 colon 27.5% | HCC-2998 colon 94.9%

Clc1ccc(/C=N\N=c2\scc(-c3ccc(Cl)cc3)n2/N=C/c2ccc(Cl)cc2)cc1
inactive: T-47D breast 96.1% | BT-549 breast 107% | MDA-MB-435 melanoma 103% | SW-620 colon 99.9% | HCC-2998 colon 104% | KM12 colon 105%

CC(=O)NCC(=O)Nc1ccc(-c2nnc3ccccn23)nc1.CC(=O)NCC(=O)Nc1ccc(-c2nnc3ccccn23)nc1.[Pt+2]
inactive: T-47D breast 105% | BT-549 breast 114% | MDA-MB-435 melanoma 114% | SW-620 colon 105% | HCC-2998 colon 106% | KM12 colon 109%

CCCCNC(=O)c1cc(NCc2cc(O)ccc2O)ccc1O
inactive: T-47D breast 58.1% | BT-549 breast 46.1% | MDA-MB-435 melanoma 96.8% | SW-620 colon 110% | HCT-116 colon 86.2% | HCC-2998 colon 96.4% | KM12 colon 78.4%

N[C@H]1CCC[C@@H]1NCCCCN1C(=O)c2cccc3cccc(c23)C1=O
inactive: T-47D breast 82.6% | BT-549 breast 74.1% | MDA-MB-435 melanoma 89.5% | SW-620 colon 30% | HCT-116 colon 32% | HCC-2998 colon 53.9% | KM12 colon 48.4%

CN=C1C=CC(=C(c2ccc(N(C)C)cc2)c2ccc(N(C)C)cc2)C=C1
active: T-47D breast 3.04% | BT-549 breast -34.3% | MDA-MB-435 melanoma -51% | SW-620 colon 3.29% | HCC-2998 colon -31% | KM12 colon -76.2%

CCCCCCCCn1cc(C2=C(c3coc4ccc(OC)cc34)C(=O)NC2=O)c2ccccc21
inactive: T-47D breast 115% | BT-549 breast 87.4% | MDA-MB-435 melanoma 102% | SW-620 colon 99.1% | HCT-116 colon 104% | HCC-2998 colon 104% | KM12 colon 104%

Cc1ccc(/C(=N\N=C(N)N)c2ccccc2)cc1
active: MDA-MB-435 melanoma 0.321% | HCT-116 colon -66.6% | HCC-2998 colon -3.26% | KM12 colon 2.94%
inactive: T-47D breast 23% | BT-549 breast 37.5% | SW-620 colon 30.3%

CCCCCCCCCCCCCCCCCC1=NCCN1C(=O)OCCO
active: MDA-MB-435 melanoma -21.2% | MCF7 breast -45.6%
inactive: T-47D breast 57.3% | BT-549 breast 113%

CCOC(=O)c1ccc(NC(=O)CCCN(CC)CC)cc1
inactive: T-47D breast 92.6% | BT-549 breast 83.1% | MDA-MB-435 melanoma 108% | SW-620 colon 110% | HCT-116 colon 87.3% | HCC-2998 colon 102% | KM12 colon 104%

COc1ccc2cc(-c3ccc(C(=O)NN)c(C)n3)ccc2c1
inactive: T-47D breast 79.5% | BT-549 breast 88.9% | MDA-MB-435 melanoma 99.9% | SW-620 colon 107% | HCT-116 colon 93.7% | HCC-2998 colon 99.6% | KM12 colon 103%

CC(C)(C)N1CC(OC(N)=O)C1
inactive: T-47D breast 93.3% | BT-549 breast 94.4% | MDA-MB-435 melanoma 96.5% | SW-620 colon 104% | KM12 colon 108%

Cc1nc(Nc2ccc(NC(=S)Nc3ccccc3)cc2)nc2nc(SCc3ccccc3)[nH]c(=O)c12
inactive: T-47D breast 88.5% | MDA-MB-435 melanoma 109% | SW-620 colon 108% | MCF7 breast 87.3% | HCT-116 colon 112% | HCC-2998 colon 111% | KM12 colon 107%

CCN(CC)CC(O)CNc1c2ccc(Cl)cc2nc2ccc(OC)cc12 (stereo unspecified)
inactive: T-47D breast 49.7% | BT-549 breast 42.9%
active: MDA-MB-435 melanoma -72.1% | MCF7 breast -0.467% | HCT-116 colon -32.1% | HCC-2998 colon -92.2% | KM12 colon -30.9%

CC(=O)C(C(C)=O)c1nc2sc3cc(Cl)ccc3n2c(=N)c1C#N
inactive: T-47D breast 75.8% | MDA-MB-435 melanoma 111% | SW-620 colon 95.9% | MCF7 breast 57.9% | HCT-116 colon 87.5% | HCC-2998 colon 106%

CCOC(=O)c1nnn(C(Cc2ccccc2Cl)C(=O)OCC)c1C (stereo unspecified)
inactive: T-47D breast 97.6% | BT-549 breast 107% | MDA-MB-435 melanoma 105% | MCF7 breast 104% | HCT-116 colon 100% | HCC-2998 colon 109% | KM12 colon 102%

COc1ccc(/C(C)=C(\c2ccc(Cl)cc2)c2ccc(OCCN3CCCCC3)cc2)cc1F
inactive: T-47D breast 47.4% | BT-549 breast 60.7% | MDA-MB-435 melanoma 37% | MCF7 breast 15% | HCT-116 colon 19.7% | HCC-2998 colon 25.2% | KM12 colon 18.7%

CCNCCNc1cc(-c2ccc(C(=O)OC)cc2)c(C#N)c2nc3ccccc3n12
inactive: T-47D breast 18.6% | BT-549 breast 68.2% | MDA-MB-435 melanoma 73.2% | MCF7 breast 53.8% | HCC-2998 colon 49% | KM12 colon 50.8%
active: HCT-116 colon -19.5%
